The nature of assay [1]: antimalarial activity against Dd2 strain (AID 2302;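 active means growth inhibition above 50% at the single 2 µM test dose, taken to imply half-maximal potency below 2 µM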;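 further: 0% = DMSO untreated growth and 100% = chloroquine plus artemisinin killed control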). Conditions: P. falciparum Dd2 in RBCs, LDH growth readout, 72 h; at 2 µM; hits give high values.
Assay [2] is described as follows: HepG2 cytotoxicity, primary screen, cytotoxicity control for P. falciparum antimalarial project, cell-based, ATP luminescence (AID 2303;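 active means inhibition above 50%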;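 further: 0% = DMSO wells and 100% = digitonin-killed cells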). Conditions: HepG2 viability, 24-48 h, at 10 µM, hits give high values.
The target in assay [3] is L-lactate dehydrogenase (Plasmodium falciparum (isolate CDC / Honduras)) (UniProt Q27743). The assay can be described thus: PfLDH activity inhibition – cell lysate, 3D7 strain, counter-screen for P. falciparum growth inhibition project (AID 2304).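 Further: 0% = vehicle and 100% = reference inhibitor.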 Conditions: P. falciparum 3D7 crude extract, LDH APAD/NBT absorbance; at 2 µM; hits give high values. (The purpose of a counterscreen is to sort out artefacts and off-target activity.)
L-lactate dehydrogenase (Plasmodium falciparum (isolate CDC / Honduras)), sequence (Q27743 whole entry, looked up): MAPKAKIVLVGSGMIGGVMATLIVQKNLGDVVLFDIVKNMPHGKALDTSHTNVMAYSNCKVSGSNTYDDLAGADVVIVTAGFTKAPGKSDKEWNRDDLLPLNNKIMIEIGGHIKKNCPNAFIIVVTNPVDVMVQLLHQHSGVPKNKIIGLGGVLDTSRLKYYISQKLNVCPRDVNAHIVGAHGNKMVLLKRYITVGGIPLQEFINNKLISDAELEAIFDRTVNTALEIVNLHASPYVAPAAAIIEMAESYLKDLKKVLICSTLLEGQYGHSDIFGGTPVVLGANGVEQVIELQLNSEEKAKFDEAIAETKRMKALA

Assay [4] in a line: inhibition of 3D7 malaria parasite growth – strain 3D7 (AID 2306).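 Further: 0% = DMSO wells and 100% = chloroquine plus artemisinin control wells.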 Conditions: P. falciparum 3D7 erythrocytic growth, LDH absorbance, 72 h; at 2 µM; hits give high values.
Assay [5] has as its target Calcium-dependent protein kinase 1 (Plasmodium falciparum (isolate 3D7)) (UniProt P62344). The assay can be described thus: PfCDPK1 kinase inhibitors, biochemical, TCAMS library (AID 1159585; cut-off not given, nearly all actives have IC50 up to about 0.98 µM;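 further: inhibitors leave more ATP so luminescence rises with inhibition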). Conditions: recombinant PfCDPK1, Kinase-Glo ATP depletion luminescence. (In Kinase-Glo more light means more ATP remaining.)
For assay [6], the target named is Plasmodium falciparum protein kinase 6 (PK6, PF3D7_1337100) (UniProt Q8IDW1). The assay can be described thus: PfPK6 kinase inhibitors, biochemical, TCAMS library (AID 1159586). Conditions: recombinant PfPK6, Kinase-Glo ATP depletion luminescence.
Plasmodium falciparum protein kinase 6 (PK6, PF3D7_1337100), sequence (Q8IDW1 1-305): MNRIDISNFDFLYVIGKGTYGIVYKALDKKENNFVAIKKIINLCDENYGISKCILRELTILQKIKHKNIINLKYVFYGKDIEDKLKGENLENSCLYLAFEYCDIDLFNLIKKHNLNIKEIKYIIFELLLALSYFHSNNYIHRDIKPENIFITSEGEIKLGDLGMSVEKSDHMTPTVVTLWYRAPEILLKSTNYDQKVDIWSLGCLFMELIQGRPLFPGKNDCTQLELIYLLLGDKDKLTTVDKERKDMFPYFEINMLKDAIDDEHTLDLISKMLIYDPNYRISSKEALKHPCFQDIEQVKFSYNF
Assay [7] concerns the target Protein kinase 7 (PK7), Plasmodium falciparum 3D7 (PF3D7_0213400) (UniProt Q7YTF7). The assay can be described thus: inhibition of Plasmodium PK7 catalytic activity – biochemical, TCAMS antimalarial set, Kinase-Glo luminescence (AID 1159587). Conditions: recombinant PfPK7, Kinase-Glo ATP depletion luminescence.
The target of assay [8] is Calcium-dependent protein kinase 4 (Plasmodium falciparum (isolate 3D7)) (UniProt Q8IBS5). The assay can be described thus: PfCDPK4 kinase inhibitors, biochemical, TCAMS library (AID 1159588; cut-off not given, nearly all actives have IC50 up to about 0.91 µM). Conditions: recombinant PfCDPK4, Kinase-Glo ATP depletion luminescence.
Calcium-dependent protein kinase 4 (Plasmodium falciparum (isolate 3D7)), sequence (Q8IBS5 whole entry, looked up): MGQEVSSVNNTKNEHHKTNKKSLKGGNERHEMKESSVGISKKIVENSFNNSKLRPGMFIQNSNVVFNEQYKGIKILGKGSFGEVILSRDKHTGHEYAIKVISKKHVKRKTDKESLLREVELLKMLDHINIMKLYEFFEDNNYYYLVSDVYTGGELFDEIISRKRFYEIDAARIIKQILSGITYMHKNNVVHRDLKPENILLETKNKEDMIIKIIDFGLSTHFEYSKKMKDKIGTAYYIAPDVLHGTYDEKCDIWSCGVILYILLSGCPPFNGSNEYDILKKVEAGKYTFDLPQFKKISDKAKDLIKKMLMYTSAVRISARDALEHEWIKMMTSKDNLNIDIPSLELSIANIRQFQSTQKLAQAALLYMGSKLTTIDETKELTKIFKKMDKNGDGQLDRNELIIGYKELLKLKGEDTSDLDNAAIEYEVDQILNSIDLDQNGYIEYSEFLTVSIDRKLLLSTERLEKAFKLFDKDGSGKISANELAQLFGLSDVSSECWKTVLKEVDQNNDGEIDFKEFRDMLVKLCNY

Unmarked numbers belong to inactive results. For some of these results: Potency and affinity values are given separately. Calls of active or inactive are those of the source. Unless noted, how the calls were made is not given here.

Calcium-dependent protein kinase 1 (Plasmodium falciparum (isolate 3D7)), sequence (P62344 whole entry, looked up): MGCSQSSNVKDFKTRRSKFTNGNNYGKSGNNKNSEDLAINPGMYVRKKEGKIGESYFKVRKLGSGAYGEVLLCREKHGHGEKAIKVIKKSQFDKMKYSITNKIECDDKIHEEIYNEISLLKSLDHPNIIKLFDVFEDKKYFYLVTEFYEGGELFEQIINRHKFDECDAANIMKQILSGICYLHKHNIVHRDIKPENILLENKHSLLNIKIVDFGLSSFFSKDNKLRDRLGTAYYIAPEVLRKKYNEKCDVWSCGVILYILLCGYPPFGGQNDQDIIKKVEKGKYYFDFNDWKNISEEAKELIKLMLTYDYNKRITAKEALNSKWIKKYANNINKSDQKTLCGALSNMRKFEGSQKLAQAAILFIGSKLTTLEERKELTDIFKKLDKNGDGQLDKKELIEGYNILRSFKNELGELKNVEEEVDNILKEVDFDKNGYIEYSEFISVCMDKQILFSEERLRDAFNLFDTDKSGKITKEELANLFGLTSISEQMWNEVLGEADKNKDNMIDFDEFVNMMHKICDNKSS
Protein kinase 7 (PK7), Plasmodium falciparum 3D7 (PF3D7_0213400), sequence (Q7YTF7 1-343): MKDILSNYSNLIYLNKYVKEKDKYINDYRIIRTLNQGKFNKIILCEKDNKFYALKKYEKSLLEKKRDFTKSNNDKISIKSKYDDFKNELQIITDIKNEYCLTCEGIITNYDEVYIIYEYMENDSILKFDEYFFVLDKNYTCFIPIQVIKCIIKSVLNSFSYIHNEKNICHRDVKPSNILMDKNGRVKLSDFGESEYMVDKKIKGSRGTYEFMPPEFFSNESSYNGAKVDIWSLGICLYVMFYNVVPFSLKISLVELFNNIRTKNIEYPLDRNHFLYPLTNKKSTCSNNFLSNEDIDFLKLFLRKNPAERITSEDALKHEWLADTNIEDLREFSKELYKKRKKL

A word on the inhibition: it is the change of the read-out against control, counted positive when it falls. Take `O=C(NC1CCCC1)c1cc2c(=O)n3ccccc3nc2nc1NCCc1ccccc1`: the growth inhibition in assay [1] is 61% (active); in assay [4], 101% (active). In addition, the inhibition is 19% in assay [2] and 2% in assay [3]. The outcome in assay [5], in assay [6], in assay [7] and in assay [8] was inactive.
Consider `O=C(Nc1ccc(N2CCN(Cc3ccccc3Cl)CC2)cc1)c1ccc([N+](=O)[O-])o1`, for which the growth inhibition in assay [1] was 67% (active); in assay [4], 91% (active). The results for the inhibition in assay [2] and in assay [3] were 100% (active) and -4%, respectively. For the same compound, the result in assay [5], in assay [6], in assay [7] and in assay [8] was inactive.
Take `CCc1nc2ccc(C(=O)OC)nc2n1Cc1ccc2oc(-c3ccccc3N)c(Br)c2c1`: the growth inhibition in assay [1] was 75% (active); in assay [4], 93% (active). In addition, the inhibition in assay [2] was 8%; in assay [3], -2%. Also, the result in assay [5], in assay [6], in assay [7] and in assay [8] was inactive.
`COCCn1c(-c2cccc(Cl)c2)nn(-c2ccc([N+](=O)[O-])cc2C#N)c1=S`: the growth inhibition in assay [1] and in assay [4] was 100% (active) throughout. The inhibition was 7% in assay [2] and 0% in assay [3]. Also, the outcome in assay [5], in assay [6], in assay [7] and in assay [8] was inactive.
`COc1cccc(CC(=O)N2CCC(n3c(C)nc4ccc(C)cc43)CC2)c1`: the growth inhibition in assay [1] was 99% (active); in assay [4] it was 100% (active). Further, the inhibition is 1% in assay [2] and -2% in assay [3]. Moreover, the outcome in assay [5], in assay [6], in assay [7] and in assay [8] was inactive.
`C=CCn1c(Cc2ccccc2)nnc1Sc1ccc(C#N)c([N+](=O)[O-])c1`: the values for the growth inhibition in assay [1] and in assay [4] were 43% and 86% (active), respectively. Besides, the inhibition in assay [2] was 7%; in assay [3], 2%. Further, the outcome in assay [5], in assay [6], in assay [7] and in assay [8] was inactive.
For the compound `CCN(CC)S(=O)(=O)n1ncc2c3c(N)nc(N)nc3ccc21`, the growth inhibition in assay [1] is 16%; in assay [4], 93% (active). Also, the inhibition in assay [2] is 67% (active); in assay [3], 3%. Moreover, the result in assay [5], in assay [6], in assay [7] and in assay [8] was inactive.
With `Cc1cc2c(cc1C(F)(F)F)N(C(=O)Nc1cnc(OCCN(C)C)c(C(F)(F)F)c1)CC2`, the growth inhibition in assay [1] is 25%; in assay [4], 88% (active). In addition, the figures for the inhibition in assay [2] and in assay [3] were 28% and -2%, respectively. Besides, the result in assay [5], in assay [6], in assay [7] and in assay [8] was inactive.
With `COc1ccccc1C1CC(c2ccc(Br)cc2)=NN1C(=O)c1ccccc1` (stereo not given), the growth inhibition is 59% (active) in assay [1] and 85% (active) in assay [4]. Further, the inhibition in assay [2] was 12%; in assay [3] it was -6%. The outcome in assay [5], in assay [6], in assay [7] and in assay [8] was inactive.
In the case of `COc1ccc(CN2CCC(CNCCc3ccccc3Cl)CC2)cc1`, the growth inhibition in assay [1] was 17%; in assay [4], 87% (active). Besides, the inhibition in assay [2] was 36%; in assay [3], -9%. Further, the outcome in assay [5], in assay [6], in assay [7] and in assay [8] was inactive.
As for `Fc1ccc2nc(-c3ccc(-c4ccc(CN5CCC(CCN6CCCCC6)CC5)cc4)s3)[nH]c2c1`, the growth inhibition in assay [1] and in assay [4] was 101% (active) throughout. Besides, the inhibition was 96% (active) in assay [2] and 3% in assay [3]. The outcome in assay [5], in assay [6], in assay [7] and in assay [8] was inactive.
In the case of `CN(CCN(C)CC(O)c1ccc(Cl)c(Cl)c1)CC(O)c1ccc(Cl)c(Cl)c1` (stereo not given), the growth inhibition in assay [1] is 73% (active); in assay [4], 91% (active). Moreover, the inhibition in assay [2] was 22%; in assay [3], -2%. The result in assay [5], in assay [6], in assay [7] and in assay [8] was inactive.
As for `CCCN(CCC)CC(O)COc1ccccc1C(=O)Nc1ccccc1` (stereo not given), the growth inhibition is 95% (active) in assay [1] and 92% (active) in assay [4]. The inhibition was 6% in assay [2] and -2% in assay [3]. For the same compound, the outcome in assay [5], in assay [6], in assay [7] and in assay [8] was inactive.
Take `CC1CCN(c2nc(C(=O)Nc3cccc4c3CCCC4)c(C(C)C)s2)CC1`: the growth inhibition was 49% in assay [1] and 96% (active) in assay [4]. The inhibition is 14% in assay [2] and 3% in assay [3]. Also, the outcome in assay [5], in assay [6], in assay [7] and in assay [8] was inactive.
`NC1=NC2(CCCCC2)N(OCCCCCCN2C(=O)c3ccccc3C2=O)C(N)=N1`: the growth inhibition in assay [1] is 16%; in assay [4] it was 98% (active). For the same compound, the inhibition is 20% in assay [2] and 1% in assay [3]. Besides, the outcome in assay [5], in assay [6], in assay [7] and in assay [8] was inactive.
As to `COc1cc(NC2=NS(=O)(=O)c3cc(Cl)ccc3N2C)cc(OC)c1OC`, the results for the growth inhibition in assay [1] and in assay [4] were 100% (active) and 101% (active), respectively. The inhibition is -6% in assay [2] and -2% in assay [3]. Further, the outcome in assay [5], in assay [6], in assay [7] and in assay [8] was inactive.
Consider `O=C(Nc1nc(-c2cc(F)ccc2F)cs1)c1cncc(Br)c1`, for which the growth inhibition in assay [1] is 3%; in assay [4] it was 85% (active). For the same compound, the values for the inhibition in assay [2] and in assay [3] were 16% and -4%, respectively. Also, the outcome in assay [5], in assay [6], in assay [7] and in assay [8] was inactive.
As to `COc1cccc(-c2cccc(NC(=O)C3CCN(Cc4ccc(O)cc4)CC3)c2)c1`, the growth inhibition in assay [1] and in assay [4] was 97% (active) in each case. Moreover, the values for the inhibition in assay [2] and in assay [3] were 9% and 0%, respectively. Moreover, the outcome in assay [5], in assay [6], in assay [7] and in assay [8] was inactive.
With `CC(C)(c1ccccc1)c1ccc(O)c(CN2CCOCC2)c1`, the growth inhibition in assay [1] was 88% (active); in assay [4], 99% (active). Also, the inhibition in assay [2] is -7%; in assay [3], 2%. Also, the outcome in assay [5], in assay [6], in assay [7] and in assay [8] was inactive.
Consider `Cc1cc(NN=Cc2ccccc2[N+](=O)[O-])c2ccccc2n1`, for which the growth inhibition in assay [1] and in assay [4] was 100% (active) throughout. Also, the inhibition is 10% in assay [2] and -2% in assay [3]. In addition, the result in assay [5], in assay [6], in assay [7] and in assay [8] was inactive.
